Assay outcomes from PubChem BioAssay.
Giardia FBPA inh: qHTS Assay for Inhibitors of Fructose-1,6-bisphosphate Aldolase from Giardia Lamblia; 0.71% of 290,000 active; AID 2451, 2010; purified Giardia FBPA; Potency, µM (titrated, usually from 59.6 µM), most hits filed as inhibitors; A8B2U2; further: nearly all actives have a fitted effect of over 55% in size
Target sequence (A8B2U2 whole entry, looked up): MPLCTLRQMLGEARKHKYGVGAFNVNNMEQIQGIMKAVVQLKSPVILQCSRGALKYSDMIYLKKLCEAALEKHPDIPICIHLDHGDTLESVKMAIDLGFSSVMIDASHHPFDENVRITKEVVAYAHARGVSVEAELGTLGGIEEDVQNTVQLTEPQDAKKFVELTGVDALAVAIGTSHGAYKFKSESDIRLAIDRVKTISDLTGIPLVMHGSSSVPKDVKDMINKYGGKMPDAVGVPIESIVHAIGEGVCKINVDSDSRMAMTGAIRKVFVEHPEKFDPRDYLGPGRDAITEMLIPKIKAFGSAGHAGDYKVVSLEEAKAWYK
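40 nM FBPA preincubated 10 min at RT with compound (up to 57.5 uM final), then substrate plus GAPDH/TPI/NAD/arsenate coupling and diaphorase/resazurin added. Fluorescence read after 20 min at RT, 525/598 nm.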
Pf growth 48h: Primary qHTS for delayed death inhibitors of the malarial parasite plastid, 48 hour incubation. P. falciparum luciferase growth in erythrocytes, 48 h. Potency, µM (series often up to 28.7 µM), most hits filed as inhibitors. 5.9% of 310,000 active
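In quantitative HTS format, infected erythrocytes bearing luciferase-reporter parasites were treated for a single generation at 37 C. Luminescence after adding detection reagent served as the growth measure.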
HCMV antiviral: qHTS Assay for inhibitors of the human cytomegalovirus (HCMV) | HFF cells, HCMV-luciferase reporter, 72 h; hits give low values | activity change, negative = inhibition, % at 57.5 µM | 4.5% of 410,000 active; in the data active means activity change below about -60%; inconclusive means no clear call, values can overlap the other calls; inactive means above about -39%
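Compounds were evaluated in HFFs infected with an HCMV luciferase reporter virus (MOI 1 PFU/cell). Luciferase in lysates collected 72 h post infection served as the replication measure.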
Pf growth 96h: Primary qHTS for delayed death inhibitors of the malarial parasite plastid, 96 hour incubation | P. falciparum luciferase reporter growth, 96 h | Potency, µM (highest dose often 28.7 µM), hits mostly inhibitors | 6.9% of 320,000 active
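Readout is luminescence from an integrated firefly luciferase in P. falciparum. Red cells, 2% hematocrit and 0.05% parasitemia final, were cultured with compound through two parasite generations (96 hours) at 37 C, 5% CO2.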
Sm TGR block: qHTS Assay for the Inhibitors of Schistosoma Mansoni Peroxiredoxins; purified TGR, DTNB reduction, TNB absorbance 405 nm; Potency, µM (series often up to 114 µM), most hits filed as inhibitors; 3% of 360,000 active; further: nearly all actives have a fitted effect of over 60% in size
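First, TGR (20 nM dispensed) and NADPH were mixed with compound. Second, a 15 min room-temperature incubation followed. Third, further NADPH and then DTNB were added to start the reaction. Finally, TNB absorbance was monitored kinetically.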
Large screens that a line does not name were inactive. Rows were chosen to be rich in hits. Some 14% of all compounds tested hit in one or more screens of this group. Unless noted, the call rests on the fitted dose curve; in most records, active means well fitted curve in the direction sought with a large enough effect; inconclusive means small, poorly fitted or top-dose-only effect, or another doubt; inactive means no such curve, though single readings can be large; an effect the other way counts as inactive or inconclusive.

O=C(CN1C(=O)NC2(CCCCCC2)C1=O)c1cccs1	none (no result: Giardia FBPA inh)
S=C(NCCc1ccccc1)Nc1ccccn1	Pf growth 96h inconclusive, Sm TGR block inconclusive
Cc1ccnc2nc(C(=O)OC(C)C(=O)NCc3ccccc3)nn12 (stereo not drawn)	none (no result: Giardia FBPA inh)
O=C(Nc1cc(Cl)cc(Cl)c1)C(NCCO)c1ccccc1 (stereo not drawn)	Giardia FBPA inh inconclusive
COc1ccc(C(=O)N(C)CC2CCN(CCc3cccc(C(F)(F)F)c3)CC2)cc1C	Pf growth 48h inconclusive
Cc1csc(CNC(=O)C2CCC(=O)N(CCc3cccc(F)c3)C2)n1 (stereo not drawn)	none (no result: Giardia FBPA inh)
CCOc1ccc(CCN2C(=O)C(=O)N([C@@H](Cc3ccccc3)CN3CCC[C@H]3CN3C(=O)C(=O)NC[C@@H]3Cc3ccccc3)C[C@@H]2Cc2ccccc2)cc1	HCMV antiviral -65 (no result: Giardia FBPA inh, Pf growth 48h, Pf growth 96h, Sm TGR block)
CCc1nnc(NC(=O)c2cc(Cl)ccn2)s1	Pf growth 48h inconclusive, Pf growth 96h 5.86µM
Cc1ccc2c(c1)-c1c(c(C(=O)N3CCN(c4cc(Cl)ccc4C)CC3)nn1C)CS2	none (no result: Giardia FBPA inh, Pf growth 48h, Pf growth 96h)
COc1ccccc1Cn1c(=S)[nH]c2ccccc2c1=O	none
CCOC(=O)c1[nH]c(C)c(C(=O)NCc2cccc(OC)c2)c1C	none (no result: Giardia FBPA inh, Pf growth 48h, Pf growth 96h)
CCCCn1c(N)c(N(CCC(C)C)C(=O)C2CC(=O)N(CCc3ccc(OC)c(OC)c3)C2)c(=O)[nH]c1=O (stereo not drawn)	Pf growth 48h inconclusive (no result: Giardia FBPA inh)
Cc1ccc(C(O)Cn2cc([N+](=O)[O-])nc2C)cc1 (stereo not drawn)	Pf growth 48h 2.6µM
COc1cccc(C(=O)Oc2c(CN3CCOCC3)cc(Cl)c3cccnc23)c1	Pf growth 48h 4.7µM, HCMV antiviral -78 (no result: Pf growth 96h)
CC1CCN(CC(=O)N2CCN(c3ccccc3)CC2)CC1	none
CCOc1ccccc1OCC(=O)Nc1ccc(OC)c(S(=O)(=O)N2CCCCC2)c1	Pf growth 48h inconclusive, Pf growth 96h 12µM (no result: Giardia FBPA inh)
COc1cc(CNc2ccc(N3CCCCC3)cc2)ccc1OCC(=O)NC(C)(C)C	HCMV antiviral -86, Pf growth 96h 5.2µM, Sm TGR block inconclusive
Cc1nc(SCC(=O)Nc2nc3ccccc3s2)c(C#N)c(C)c1C	HCMV antiviral -94, Pf growth 96h inconclusive
O=C(Cc1ccc2c(c1)OCCO2)Nc1cc(C(F)(F)F)ccc1N1CCOCC1	Pf growth 48h 15µM, Pf growth 96h inconclusive (no result: Giardia FBPA inh)
CCC1CCCCN1C(=O)C(=O)c1cn(CC(=O)N(CC)CC)c2ccccc12 (stereo not drawn)	Pf growth 96h 10µM (no result: Giardia FBPA inh)
C=CCn1c(O)c(N=NC(=S)Nc2ccc(OC)c(Cl)c2)c2ccccc21	Pf growth 48h 3.7µM, HCMV antiviral inconclusive
O=C(CNC(=O)c1ccccc1)OC(C(=O)Nc1cc(C(F)(F)F)ccc1Cl)c1ccccc1 (stereo not drawn)	HCMV antiviral inconclusive, Pf growth 96h 13µM (no result: Pf growth 48h)
CCN1C(=O)N[C@@H](CCc2ccccc2)[C@@H](C(=O)OC)[C@H]1C	Sm TGR block 2.2µM
Cc1ncc(CSc2nnnn2-c2ccccc2)c(N)n1	Sm TGR block 45µM (no result: Pf growth 96h)
CC(=O)Nc1c(C(=O)O)oc2ccc(Cl)cc12	Pf growth 96h 2.6µM
CCOC(=O)c1cccn1C1C(=O)N(Cc2ccc(OC)cc2)c2ccc(F)cc21 (stereo not drawn)	none (no result: Giardia FBPA inh, Pf growth 48h, Pf growth 96h, Sm TGR block)
CCOC(=O)c1c(NC(=O)CSc2nnc(N)s2)sc(C)c1-c1ccc(C)cc1	Pf growth 48h inconclusive, HCMV antiviral inconclusive, Pf growth 96h 10µM
O=[N+]([O-])c1ccc(C[n+]2cccc3ccccc32)cc1	Pf growth 48h 10µM, Pf growth 96h inconclusive
O=C(Nc1nnc([C@@H]2C[C@H](O)[C@@H](CO)O2)s1)c1c(F)cccc1F	none (no result: Giardia FBPA inh, Pf growth 48h, Pf growth 96h, Sm TGR block)
Cc1ccc([C@@H]2C[C@H]3[C@@H](CN2S(=O)(=O)c2ccc(C)cc2)C(=O)C[C@@H](c2ccccc2)N3S(=O)(=O)c2ccc(C)cc2)cc1	none (no result: Giardia FBPA inh, Pf growth 48h, Pf growth 96h, Sm TGR block)
